# ATG4B inhibitor – inhibitors of human ATG4B cysteine protease. ATG4B cleavage of LC3-PLA2, NBD-HPC fluorescence, 1 h. inhibition, % at 8.33 µM. 340,000 compounds, 0.51% hits; in the data active = inhibition above about 40%
# Target sequence (Q9Y4P1 whole entry, looked up): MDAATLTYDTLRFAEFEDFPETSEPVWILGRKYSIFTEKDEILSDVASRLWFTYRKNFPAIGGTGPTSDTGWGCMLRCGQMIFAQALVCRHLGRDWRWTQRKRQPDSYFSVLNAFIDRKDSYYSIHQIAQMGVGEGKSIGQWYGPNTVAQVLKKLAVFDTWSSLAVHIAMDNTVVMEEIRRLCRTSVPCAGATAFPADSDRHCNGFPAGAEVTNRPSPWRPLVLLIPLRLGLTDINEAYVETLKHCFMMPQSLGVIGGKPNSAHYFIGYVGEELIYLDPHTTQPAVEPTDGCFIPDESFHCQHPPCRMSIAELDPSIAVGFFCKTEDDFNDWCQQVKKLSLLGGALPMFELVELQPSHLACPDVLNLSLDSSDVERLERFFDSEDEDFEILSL
# tim23-1 inh – inhibits growth of tim23-1 mutant yeast | 330,000 compounds, 1.3% hits | S. cerevisiae tim23-1 growth, BacTiter-Glo luminescence, 24 h | inhibition, % at 20 µM | AID 463212;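 active = growth inhibition of the mutant yeast at or above 50%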;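 note: temperature-sensitive mutant grown at 25 °C; plate controls were DMSO-treated mutant yeast for no effect and medium wells lacking yeast for full effect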
# tim10-1 inh – tim10-1 yeast growth inhibition; S. cerevisiae tim10-1 ts strain growth, BacTiter-Glo, 24 h; inhibition, % at 20 µM; 330,000 compounds, 2.2% hits;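 active = inhibition of at least 40%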;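 note: mutant grown at 25 °C; 0% = DMSO wells with yeast and 100% = wells holding no yeast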
# PfHsp90 set2 – reduces growth (ATP signal) of yeast expressing P. falciparum Hsp90; S. cerevisiae expressing PfHsp90, BacTiter-Glo ATP, 48 h; yeast lacking PDR1 and PDR3 efflux regulators; inhibition, % at 9.4 µM; 310,000 compounds, 0.32% hits;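 active = every replicate shows inhibition above about 80%, whatever the replicate mean, limit read from the data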;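 note: 0% = DMSO neutral controls and 100% = 20 µM radicicol positive controls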
# SKKanGAS inh – SKKanGAS growth inhibition; inhibition, % at 7.5 µM; S. pyogenes SKKanGAS, kanamycin growth, BacTiter-Glo, 6 h; 300,000 compounds, 1.3% hits;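 active = mean replicate score, as percent of positive control median, at least 50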;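 note: strain carries kanamycin resistance gene driven by streptokinase promoter and grows in 40 µg/ml kanamycin; loss of luminescence reflects streptokinase promoter inhibition or plain growth inhibition; 0% = median of DMSO wells and 100% = positive control at its reference dose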
# TIM10 inh – growth inhibitors of TIM10 yeast strain | S. cerevisiae TIM10 strain growth, BacTiter-Glo luminescence, 24 h | inhibition, % at 10 µM | 330,000 compounds, 1.4% hits | AID 463195;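 active = inhibition of 40% or more at the single tested concentration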;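 note: wild-type TIM10 isogenic control strain grown at permissive 25 °C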
# tim10-1 confirm – confirmation of tim10-1 mutant yeast growth inhibitors; shares compounds with tim10-1 inh; S. cerevisiae tim10-1 ts strain growth, BacTiter-Glo, 24 h; 7,400 compounds, 56% hits; inhibition, % at 20 µM;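 active = inhibition of yeast growth at or above a set limit in either of two repeat tests at 20 µM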;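 note: tim10-1 mutant grown at permissive 25 °C to find synthetic lethal compounds; 0% = DMSO yeast wells and 100% = medium wells without yeast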
# TIM10 conf – TIM10 yeast growth inhibition, confirmed; shares compounds with TIM10 inh; inhibition, % at 10 µM; S. cerevisiae tim10 strain growth, BacTiter-Glo luminescence, 24 h; AID 463215; 4,600 compounds, 63% hits;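 active = inhibition of yeast growth at or above a set limit in either of two replicates at 10 µM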;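 note: this counterscreen used the strain with wild-type TIM10; 0% = yeast with DMSO and 100% = medium wells lacking yeast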
# * marks the source's active call; other numbers are inactive results; · = no result shown. A selection: hits, their analogues and other compounds. The true share with any hit is near 4.7%.
SMILES,ATG4B inhibitor,tim23-1 inh,tim10-1 inh,PfHsp90 set2,SKKanGAS inh,TIM10 inh,tim10-1 confirm,TIM10 conf
Cc1cccc(Cc2c(C)nc3c(C(=O)NCc4ccco4)cnn3c2C)c1,-0.5,44.5,41.0*,·,1.7,47.6*,42.1*,39.8*
COc1ccc(/C=N/n2cnc3c([nH]c4ccc(C)cc43)c2=O)cc1CN1CCCC1,-5.8,7.8,-0.8,-12.2,25.7,6.5,·,·
Oc1ccc(C[C@@H]2CNC(=S)N2CCCCC2CCCCC2)cc1,-13.6,37.7,53.0*,-36.2,25.0,40.4*,25.3,17.9
COc1cc(/C=C2/N=C(C3CCCCC3)OC2=O)cc(OC)c1OC,0.5,39.4,43.2*,-25.8,1.2,43.7*,33.2*,29.1
COc1cc(CNC(C)C)ccc1OCC(=O)Nc1cccc2ccccc12,10.0,-3.8,5.0,11.0,-7.1,0.3,·,·
CCOc1ccc(N2C(=O)CC(/C=C3/N(C)c4ccccc4C3(C)C)C2=O)cc1 (stereo not given),4.3,31.2,31.8,10.5,10.6,-0.6,·,·
CCCCCCCCCOC(=O)C(CC(=O)O)N1CCOCC1 (stereo not given),2.3,43.5,42.5*,0.9,-2.2,50.5*,37.3*,44.0*
COC1OC2COC(c3ccccc3)OC2C(O)C1N (stereo not given),0.9,·,·,1.1,·,·,·,·
CC(C)CSc1nc2ccccc2c(=O)[nH]1,-8.8,0.5,-34.8,-30.0,6.6,-18.6,·,·
CN(Cc1cccnc1)C(=O)CNC(=O)COc1ccccc1,-3.6,1.1,2.6,20.6,-10.0,-13.6,·,·
O=C(NC(=S)Nc1cccc([N+](=O)[O-])c1)C1CCCC1,-8.9,48.8,54.1*,14.2,0.6,46.9*,44.8*,51.5*
C/C(=N/NC(=S)Nc1cccc(C)c1)c1cccc([N+](=O)[O-])c1,-12.4,35.9,51.9*,-12.9,-6.1,49.4*,42.8*,40.6*
CCOc1ccccc1CNCc1ccc(C(=O)O)cc1,-6.5,7.7,1.3,-8.8,-4.1,14.1,·,·
COc1cc2[nH]cc(C(=O)NCCc3ccccc3)c(=O)c2cc1OC,-12.4,0.9,14.7,12.6,·,5.9,·,·
Nc1nc(Nc2cccc(F)c2)nc2ccccc12,7.4,29.0,35.5,36.1,3.9,40.0,·,29.9
CC(C)[C@H](NC(=O)C1CCN(S(=O)(=O)c2ccccc2)CC1)C(=O)NCc1ccncc1,-3.6,-12.7,-0.6,-19.5,-10.9,-2.0,·,·
CC1(C)Cc2ccccc2-c2nnc(C(F)(F)F)n21,-2.4,10.9,11.1,-16.8,-5.8,-8.8,·,·
CC(C)C(=O)N1CCN(c2nc3ccc(Cl)cc3s2)CC1,-6.8,11.2,10.0,-3.6,-1.8,-5.3,·,·
Oc1ccccc1CN1CCC(C(O)(c2ccccc2)c2ccccc2)CC1,-8.7,19.1,42.9*,21.6,-9.5,50.5*,35.9*,41.3*
COC(=O)c1sc(NC(=O)c2c(F)cccc2F)c(C#N)c1C,-5.3,28.9,45.0*,·,11.3,41.3*,37.7*,26.0
Cc1ccc2c(c1)c1c3n2CCN(CCC(=O)O)C3CCC1 (stereo not given),8.5,2.6,2.0,5.0,-4.6,-5.2,·,·
CCOC(=O)c1ccc(NC(=O)c2ccc(CN3CCOCC3)cc2)cc1,-1.8,7.0,-14.6,-2.9,2.5,-21.6,·,·
O=C(NC12CC3CC(CC(C3)C1)C2)c1ccccc1O,7.8,31.6,50.4*,9.2,2.2,49.0*,50.8*,48.0*
CC(C)CCNC(=O)COC(=O)/C=C/c1ccc2ccccc2n1,0.3,48.3,49.4*,-18.1,-9.2,45.1*,42.0*,41.0*
CCc1ccccc1NC(=O)CCC(=O)OCC(=O)c1ccc(-c2ccccc2)cc1,16.5,7.9,21.5,-15.8,-4.3,5.4,·,·

# Screens: PubChem BioAssay, several laboratories
